Compounds without any hit were thinned out: in the full panel of roughly 83,000, 20% have a hit.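 The endpoint reported here, percent growth, reads 100 for growth as untreated, 0 for no net growth and -100 for all cells dead.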 Values without a mark were called inactive. Active and inactive are the calls of the source. The calls were made as follows: active = growth percent below 10; inactive = the rest.

Test in all cases: NCI-60 one-dose screen, 48 h (100 = growth as untreated, 0 = no growth, -100 = all killed)
The test system of one assay is NCI-H226 lung. To be noted: 10 µM unless noted.
The subject of another assay is NCI-H322M lung. To be noted: 10 µM unless noted.
For a further assay, the system named is HOP-62 NSCLC. The settings on record: 10 µM unless noted.
For another assay, the system named is K-562 leukemia. To be noted: 10 µM unless noted.
The subject of a further assay is SF-295 CNS. The settings on record: 10 µM unless noted.
The subject of a further assay is HCT-15 colon. To be noted: 10 µM.
The subject of a further assay is SNB-19 CNS. To be noted: 10 µM unless noted.
The next assay concerns SK-MEL-5 melanoma. To be noted: 10 µM unless noted.
For a further assay, the system named is LOX IMVI melanoma. To be noted: 10 µM unless noted.
In another assay the test system is TK-10 renal. To be noted: 10 µM unless noted.
For the next assay, the system named is CCRF-CEM leukemia. To be noted: 10 µM unless noted.
The next assay deals with MOLT-4 leukemia. The settings on record: 10 µM.
Another assay has as its system SR leukemia. The settings on record: 10 µM.
The test system of the next assay is RPMI-8226 leukemia. To be noted: 10 µM unless noted.
The subject of the next assay is IGROV1 ovarian. To be noted: 10 µM.
A further assay concerns HCC-2998 colon. The settings on record: 10 µM unless noted.
A further assay has as its system EKVX NSCLC. To be noted: 10 µM unless noted.

Turning to `C=CCN1C(=O)C(CC)(CCC(C)C)C(=O)NC1=S` (stereo not drawn), the growth in the assay on NCI-H226 lung is 104%; in the assay on NCI-H322M lung it was 106%; with HOP-62 NSCLC, 113%; with K-562 leukemia it was 99.8%; with SF-295 CNS it was 88.7%; in the assay with HCT-15 colon, 105%. Further, the growth in the assay on SNB-19 CNS is 100%; in the assay with SK-MEL-5 melanoma, 105%; in the assay on LOX IMVI melanoma, 109%; with TK-10 renal it was 115%; in the assay on CCRF-CEM leukemia, 86.3%; with MOLT-4 leukemia, 96.6%. Also, the growth was 103% in the assay on SR leukemia, 95.1% in the assay on RPMI-8226 leukemia, 108% in the assay with IGROV1 ovarian and 124% in the assay on HCC-2998 colon.
Take `FC(F)=C(F)c1ccccc1`: the growth in the assay on NCI-H226 lung was 113%; with NCI-H322M lung it was 104%; with HOP-62 NSCLC, 87.4%; with K-562 leukemia, 89.2%; with SF-295 CNS, 96.5%; in the assay with HCT-15 colon, 107%. For the same compound, the growth in the assay on SNB-19 CNS was 103%; with SK-MEL-5 melanoma, 105%; in the assay with LOX IMVI melanoma, 88.6%; in the assay with TK-10 renal, 89.7%; in the assay with CCRF-CEM leukemia, 80.3%; with MOLT-4 leukemia it was 92.6%. In addition, the growth with SR leukemia was 80.4%; in the assay with RPMI-8226 leukemia it was 97.5%; in the assay with IGROV1 ovarian, 99%; in the assay with HCC-2998 colon it was 114%.
As for `Cc1cc(NC(=O)NCCOc2ccc(N3C(N)=NC(N)=NC3(C)C)cc2Cl)ccc1S(=O)(=O)F`, the growth was 91.3% in the assay with NCI-H226 lung; 43.4% in the assay with NCI-H322M lung; 60.8% in the assay with HOP-62 NSCLC; 13% in the assay with K-562 leukemia; 92% with HCT-15 colon; 51.5% with SNB-19 CNS. Also, the growth in the assay with SK-MEL-5 melanoma was 23.1%; in the assay with LOX IMVI melanoma it was 12.8%; in the assay with TK-10 renal it was 35.3%; with MOLT-4 leukemia, 26.7%; in the assay on SR leukemia it was 34.8%; with RPMI-8226 leukemia, 40.5%. The growth was 32.5% in the assay on IGROV1 ovarian and 47.3% in the assay with HCC-2998 colon.
`COC(=O)C1CC2c3ccccc3C1c1ccccc12` (stereo not drawn): the growth is 92.3% with NCI-H226 lung; 98.8% in the assay with NCI-H322M lung; 91.3% in the assay on HOP-62 NSCLC; 102% with K-562 leukemia; 87.3% with SF-295 CNS; 91.2% in the assay with HCT-15 colon. Besides, the growth in the assay with SNB-19 CNS is 117%; in the assay on SK-MEL-5 melanoma it was 94%; in the assay with LOX IMVI melanoma, 94.7%; in the assay with TK-10 renal it was 107%; in the assay with MOLT-4 leukemia, 97.3%; with SR leukemia, 93.9%. The growth is 82.1% in the assay on RPMI-8226 leukemia and 96.6% in the assay with IGROV1 ovarian.
With `CC1(C)N=C(N)N=C(N)N1c1ccc(CNC(=O)Nc2ccc(S(=O)(=O)F)c(Cl)c2)c(Cl)c1`, the growth with NCI-H226 lung was 83.8%; in the assay with NCI-H322M lung, 46%; in the assay on HOP-62 NSCLC it was 29.4%; in the assay with K-562 leukemia, 16.4%; with HCT-15 colon it was 47.5%; in the assay with SNB-19 CNS, 56%. Further, the growth was 24.1% in the assay on SK-MEL-5 melanoma; 11.9% with LOX IMVI melanoma; 22.6% with TK-10 renal; 17.5% with CCRF-CEM leukemia; 22.1% with MOLT-4 leukemia; 34.6% in the assay with SR leukemia. Also, the growth is 30.6% with IGROV1 ovarian and 39.7% with HCC-2998 colon.
As to `Cc1cc(C)nc(C)c1.[Cl][Hg][Cl]`, the growth was 120% with NCI-H226 lung; 91.5% in the assay on NCI-H322M lung; 102% in the assay on HOP-62 NSCLC; 83.6% with K-562 leukemia; 94.9% in the assay on SF-295 CNS; 101% with HCT-15 colon. Also, the growth was 104% in the assay with SNB-19 CNS; 106% in the assay with SK-MEL-5 melanoma; 80.2% in the assay with LOX IMVI melanoma; 108% in the assay with TK-10 renal; 78.3% in the assay on CCRF-CEM leukemia; 98.9% with RPMI-8226 leukemia. For the same compound, the growth in the assay with IGROV1 ovarian is 106%; in the assay with HCC-2998 colon, 114%.
For `CC1(C)CC(=O)CC(C)(C)N1N=O`, the growth was 104% with NCI-H226 lung; 121% with NCI-H322M lung; 97.3% in the assay with HOP-62 NSCLC; 111% with K-562 leukemia; 111% in the assay with SF-295 CNS; 98.1% in the assay on HCT-15 colon. Also, the growth with SK-MEL-5 melanoma was 111%; with LOX IMVI melanoma, 97.1%; with EKVX NSCLC it was 112%; in the assay with TK-10 renal, 91.8%; in the assay with MOLT-4 leukemia it was 101%; in the assay with SR leukemia, 109%. Also, the growth was 122% in the assay on IGROV1 ovarian and 97.9% with HCC-2998 colon.
With `CN1CC2CCC(C1)C2=O`, the growth with NCI-H226 lung was 103%; in the assay with NCI-H322M lung, 88.4%; with HOP-62 NSCLC it was 84.4%; in the assay on K-562 leukemia it was 93.1%; with HCT-15 colon, 106%; in the assay with SNB-19 CNS it was 105%. The growth with SK-MEL-5 melanoma was 101%; in the assay with LOX IMVI melanoma, 98.1%; in the assay with TK-10 renal it was 93%; in the assay on CCRF-CEM leukemia, 94.4%; with MOLT-4 leukemia, 91.3%; in the assay on SR leukemia it was 82.7%. Moreover, the values for the growth in the assay with RPMI-8226 leukemia, in the assay on IGROV1 ovarian and with HCC-2998 colon were 98.9%, 93.8% and 114%, respectively.
For the compound `CO[C@@H](c1ccccc1Cl)[C@H](C)OC(N)=O`, the growth was 96.4% in the assay on NCI-H226 lung; 95.1% in the assay with NCI-H322M lung; 96.1% in the assay on HOP-62 NSCLC; 104% with K-562 leukemia; 95.8% with SF-295 CNS; 96.9% in the assay on HCT-15 colon. Also, the growth in the assay with SK-MEL-5 melanoma was 98.7%; in the assay with EKVX NSCLC, 100%; with TK-10 renal it was 97.6%; in the assay with CCRF-CEM leukemia, 82.6%; in the assay with MOLT-4 leukemia, 107%; with SR leukemia it was 111%. Moreover, the results for the growth in the assay with IGROV1 ovarian and with HCC-2998 colon were 102% and 91.5%, respectively.
Take `NC(=O)NC(=O)CI`: the growth with NCI-H226 lung was 95.1%; in the assay with NCI-H322M lung, 119%; with HOP-62 NSCLC, 109%; with K-562 leukemia, 17.7%; with SF-295 CNS it was 119%; with HCT-15 colon, 85.7%. The growth was 86.3% with SNB-19 CNS; -67.3% (active) with LOX IMVI melanoma; 13.8% with MOLT-4 leukemia; 25.9% in the assay with SR leukemia; 69.5% in the assay on IGROV1 ovarian; 113% in the assay on HCC-2998 colon.

The values above are taken from PubChem BioAssay (NCI).
